Data on 36 molecules can be found in the antibiotic and cytotoxicity screens of Wong et al. (2023).

About 3,300 (8.5%) of roughly 39,000 compounds were called active. The sample holds actives, similar compounds and a random draw of the others, so the mix is not that of the screen.

For this experiment, the system named is HepG2. The experiment in a line: cytotoxicity call (relative viability < 0.9). Conditions: 10 µM.
In the case of `Cc1noc(C)c1NC(=O)Nc1cccc2c1O[C@@H](CN(C)S(=O)(=O)c1ccccc1)[C@H](C)CN([C@H](C)CO)C2=O`, the cytotoxicity call is “inactive”. For the molecule `CCCC#Cc1ccc2c(c1)O[C@H](CN(C)S(=O)(=O)c1cccc(OC)c1)[C@H](C)CN([C@H](C)CO)S2(=O)=O`, the cytotoxicity call is “inactive”. Turning to `C[C@@H]1CN([C@H](C)CO)C(=O)c2cc(NC(=O)CCC(F)(F)F)ccc2O[C@@H](C)CCCCO[C@H]1CN(C)S(=O)(=O)c1cccs1`, the cytotoxicity call is “inactive”.

As to `Cc1ccc(S(=O)(=O)N(C)C[C@@H]2Oc3ccc(NS(C)(=O)=O)cc3C(=O)N([C@H](C)CO)C[C@@H]2C)cc1`, the cytotoxicity call is “inactive”.

Take `CC(=O)n1cc([C@@H]2C=C(C(=O)N3CCN(C)CC3)O[C@H](OCc3ccc(CO)cc3)C2)c2ccccc21`: the cytotoxicity call was “inactive”. On to `COC(=O)c1cc(=O)n2ccccc2c1C#N`, for which the cytotoxicity call is “inactive”. In the case of `COc1ccc(NC(=O)Nc2ccc3c(c2)C(=O)N([C@@H](C)CO)C[C@@H](C)[C@@H](CN(C)Cc2ccccc2)OCCCC[C@H](C)O3)cc1`, the cytotoxicity call was “inactive”. With `C[C@@H]1CCCCO[C@H](CN(C)C(=O)CCCN(C)C)[C@@H](C)CN([C@@H](C)CO)C(=O)c2cc(N(C)C)ccc2O1`, the cytotoxicity call is “inactive”. Turning to `NCc1cnc2ccccc2c1`, the cytotoxicity call was “inactive”. Regarding `C[C@H]1CN([C@@H](C)CO)C(=O)c2cc(NC(=O)Cc3cn(C)c4ccccc34)ccc2O[C@@H]1CN(C)S(C)(=O)=O`, the cytotoxicity call is “inactive”. Take `C[C@H](CO)N1C[C@H](C)[C@H](CN(C)S(=O)(=O)c2ccc(Cl)cc2)OCCCC[C@H](C)Oc2ccc(NS(=O)(=O)c3ccccc3)cc2C1=O`: the cytotoxicity call is “active”. In the case of `COc1ccc(S(=O)(=O)Nc2ccc3c(c2)C(=O)N([C@H](C)CO)C[C@@H](C)[C@H](CN(C)C(=O)Nc2ccc(F)cc2)OCCCC[C@@H](C)O3)cc1`, the cytotoxicity call was “inactive”. The value for `O=C(CCCCCCC(=O)Nc1ccc([C@H]2O[C@@H](CSc3nc(-c4ccccc4)c(-c4ccccc4)o3)C[C@H](c3ccc([N+](=O)[O-])cc3)O2)cc1)NO` was “active”; that for `Cc1ccc(S(=O)(=O)N(C)C[C@H]2Oc3c(NC(=O)c4cnccn4)cccc3C(=O)N([C@@H](C)CO)C[C@@H]2C)cc1` was “inactive”; that for `COc1ccc(NC(=O)N(C)C[C@@H]2OCCCC[C@H](C)Oc3ccc(NS(=O)(=O)c4ccc(F)cc4)cc3C(=O)N([C@@H](C)CO)C[C@@H]2C)cc1` was “inactive”. `COc1cc(OC)nc([C@@H](NC(=O)C2CCN(Cc3ccc(Oc4ccccc4)cc3)CC2)c2ccccc2C)n1`: the cytotoxicity call was “active”. For the molecule `C[C@@H]1CN([C@H](C)CO)C(=O)c2cc(NC(=O)Nc3cccc4ccccc34)ccc2O[C@@H]1CN(C)Cc1ccc(C(F)(F)F)cc1`, the cytotoxicity call was “inactive”. With `Cc1noc(C)c1NC(=O)N(C)C[C@@H]1Oc2ccc(NC(=O)Cn3cnnn3)cc2CC(=O)N([C@H](C)CO)C[C@@H]1C`, the cytotoxicity call was “inactive”. On to `C[C@H]1CN([C@@H](C)CO)S(=O)(=O)c2ccc(C#CC3(O)CCCC3)cc2O[C@@H]1CN(C)C(=O)Cc1ccccc1`, for which the cytotoxicity call was “inactive”. Take `C[C@H]1CN([C@@H](C)CO)C(=O)c2cccc(NC(=O)c3ccncc3)c2O[C@H]1CN(C)S(=O)(=O)c1cccs1`: the cytotoxicity call is “inactive”. As for `O=C(Nc1ccc(-c2nc3ccc(NC(=O)c4ccc(NC(=O)c5cccc6ccccc56)cc4)cc3[nH]2)cc1)c1ccc(NC(=O)c2cccc3ccccc23)cc1`, the cytotoxicity call is “inactive”. To `C[C@H](CO)N1C[C@H](C)[C@@H](CN(C)S(=O)(=O)c2cn(C)cn2)Oc2c(NS(=O)(=O)c3ccc(Cl)cc3)cccc2C1=O` belongs “inactive”; to `COc1ccc2c3c([nH]c2c1)[C@@H](CO)N(Cc1ccc(cc1)Cl)C[C@]13CCN(CCc2ccccc2)CC1`, “active”. Consider `C[C@@H]1CN([C@@H](C)CO)C(=O)Cc2cc(NC(=O)C3CC3)ccc2O[C@H]1CN(C)C(=O)NC1CCCCC1`, for which the cytotoxicity call was “inactive”. `O=C(NCc1cccc(F)c1)[C@H]1[C@H](CO)[C@H]2Cn3c(cccc3=O)[C@@H]1N2C(=O)c1cnccn1`: the cytotoxicity call is “inactive”.

As for `C[C@@H]1CN([C@H](C)CO)C(=O)c2cc(NC(=O)c3ccccc3)ccc2O[C@@H](C)CCCCO[C@H]1CN(C)C(=O)CCC(F)(F)F`, the cytotoxicity call was “inactive”. Turning to `Cc1ccc(S(=O)(=O)N(C)C[C@H]2Oc3c(NC(=O)C4CCOCC4)cccc3C(=O)N([C@H](C)CO)C[C@H]2C)cc1`, the cytotoxicity call is “inactive”. On to `Cc1noc(C)c1NC(=O)Nc1ccc2c(c1)CC(=O)N([C@@H](C)CO)C[C@@H](C)[C@@H](CN(C)Cc1ccc(C(=O)Nc3ccccc3N)cc1)O2`, for which the cytotoxicity call is “inactive”. On to `Cc1ccc(Nc2nc(-c3ccc(C)cc3)c(C)s2)cc1`, for which the cytotoxicity call was “inactive”. To `C[C@H]1CN([C@@H](C)CO)S(=O)(=O)c2ccc(Br)cc2O[C@@H]1CN(C)C(=O)Cc1ccccc1` belongs “inactive”; to `C[C@H]([C@@H](N)C(=O)N[C@H](C(=O)O)[C@H]1O[C@@H](n2ccc(O)cc2=O)[C@@H](O)[C@H]1O)[C@@H](C)c1ccc(O)cn1`, “inactive”. Regarding `Cc1ccc(S(=O)(=O)Nc2ccc3c(c2)CC(=O)N([C@@H](C)CO)C[C@@H](C)[C@H](CN(C)Cc2ccc(Cl)c(Cl)c2)O3)cc1`, the cytotoxicity call is “inactive”. As for `COc1ccc(S(=O)(=O)N2C[C@@H](O)COC[C@H]3O[C@H](CC(=O)N[C@@H]4CCN(Cc5ccccc5)C4)CC[C@@H]32)cc1`, the cytotoxicity call is “inactive”. For the molecule `C[C@H]1CCCCO[C@H](CN(C)Cc2ccccc2)[C@@H](C)CN([C@@H](C)CO)C(=O)c2cc(NC(=O)Cc3ccccc3)ccc2O1`, the cytotoxicity call was “inactive”. Take `C[C@H](CO)N1C[C@H](C)[C@H](CN(C)Cc2ccc(C(F)(F)F)cc2)Oc2ccc(NC(=O)Nc3ccc(C(F)(F)F)cc3)cc2C1=O`: the cytotoxicity call is “active”. As to `Cc1noc(C)c1S(=O)(=O)Nc1ccc2c(c1)CC(=O)N([C@H](C)CO)C[C@@H](C)[C@@H](CN(C)S(=O)(=O)c1cccs1)O2`, the cytotoxicity call was “inactive”.
